# Results reported in article PMC4336329 (PLoS ONE, 2015).
# Hit rate of the full screen: of about 310,000 compounds, about 14,000 (4.5%) showed an effect of 50% or more. Effects have a minus sign here. The sample holds strong results, similar compounds and a random draw of the others, so the mix is not that of the screen.
# Biological target: human ether-à-go-go-related gene (hERG) potassium channel (human, UniProt Q12809)
# Test: primary screen, population patch clamp on CHO cells stably expressing hERG; higher = less effect of the substance
# 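Also: peak tail current of the secondary pulse compared with the same well before compound.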
# Chain of human ether-à-go-go-related gene (hERG) potassium channel (Q12809 whole entry, looked up): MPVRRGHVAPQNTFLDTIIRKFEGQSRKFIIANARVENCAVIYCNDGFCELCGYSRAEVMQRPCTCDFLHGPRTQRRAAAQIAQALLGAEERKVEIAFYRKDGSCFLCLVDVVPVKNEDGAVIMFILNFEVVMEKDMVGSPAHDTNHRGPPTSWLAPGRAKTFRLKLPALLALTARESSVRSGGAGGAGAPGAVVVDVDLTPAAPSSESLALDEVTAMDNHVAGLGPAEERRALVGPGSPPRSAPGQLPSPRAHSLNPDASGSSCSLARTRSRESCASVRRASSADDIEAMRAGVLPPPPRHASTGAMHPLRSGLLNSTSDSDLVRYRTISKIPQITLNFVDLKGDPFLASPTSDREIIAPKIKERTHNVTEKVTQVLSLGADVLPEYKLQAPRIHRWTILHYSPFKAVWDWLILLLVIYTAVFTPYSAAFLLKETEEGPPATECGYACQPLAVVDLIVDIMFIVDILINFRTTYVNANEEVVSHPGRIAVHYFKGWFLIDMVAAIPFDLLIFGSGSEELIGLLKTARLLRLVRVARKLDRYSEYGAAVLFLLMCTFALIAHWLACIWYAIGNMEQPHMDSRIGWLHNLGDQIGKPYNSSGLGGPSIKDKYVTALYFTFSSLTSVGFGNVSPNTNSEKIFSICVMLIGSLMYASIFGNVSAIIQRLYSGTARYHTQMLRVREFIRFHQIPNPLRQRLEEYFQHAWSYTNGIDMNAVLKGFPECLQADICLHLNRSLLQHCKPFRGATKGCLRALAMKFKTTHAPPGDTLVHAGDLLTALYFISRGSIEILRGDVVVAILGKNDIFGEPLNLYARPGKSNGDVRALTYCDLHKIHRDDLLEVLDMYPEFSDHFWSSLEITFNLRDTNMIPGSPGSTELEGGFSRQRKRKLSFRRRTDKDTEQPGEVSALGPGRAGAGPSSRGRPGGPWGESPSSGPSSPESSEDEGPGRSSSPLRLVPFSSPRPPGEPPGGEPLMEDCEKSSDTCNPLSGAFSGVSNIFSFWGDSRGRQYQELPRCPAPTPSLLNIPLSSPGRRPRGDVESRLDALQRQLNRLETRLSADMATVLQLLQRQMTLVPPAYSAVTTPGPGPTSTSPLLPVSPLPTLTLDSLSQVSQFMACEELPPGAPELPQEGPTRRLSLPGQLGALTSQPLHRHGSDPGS
row,SMILES,"hERG current change (%, negative = inhibition) at 10uM"
1,O=C1CN(C(=O)COc2ccc(F)cc2Cl)c2ccccc2N1,-19.5%
2,O=C(CN1CCN(c2ccccn2)CC1)Nc1cccc(F)c1,5.56%
3,CCOC(=O)N1CCN(CC(=O)Nc2ccc(C)cc2)CC1,-63.2%
4,CCOc1ccc(S(=O)(=O)N2CCOCC2)cc1NC(=O)CSCc1c(C)noc1C,-17.3%
5,CCc1nc(NCCO)c(C#N)c2c1CCCC2,13.4%
6,COc1ccc(OCC(=O)Nc2nnc(C)s2)cc1,9.71%
7,O=C(O)CCC(=O)Nc1ccccc1C(=O)Nc1ccccc1,15.6%
8,CCn1ncc(CN2CCCC(CNC(=O)c3ccc(F)cc3)C2)c1C (stereo not drawn),-1.04%
9,CC(C)c1ccc(CN2CCC(C(=O)NCc3cccnc3)CC2)cc1.O=C(O)C(=O)O,-52.1%
10,O=C(O)C(Cc1c[nH]c2ccccc12)N1C(=O)C2C3c4ccccc4C(c4ccccc43)[C@@H]2C1=O (stereo partly drawn),18%
11,O=C(C1=C[C@H](C2CC2)C[C@H](OCCCCO)O1)N1CCOCC1,21.2%
12,O=C(CN(C(=O)c1csnn1)c1ccc(F)cc1)NCCc1ccccc1,7.95%
13,Cc1cc(C)c(/C=C(\C#N)S(=O)(=O)c2ccccc2)[nH]1,11%
14,Cc1ccccc1-n1c(SCC(=O)Nc2ccc3c(c2)OCO3)nnc1-c1ccccn1,-65.3%
15,COC(=O)N1[C@H](C)C=C[C@]1(Cc1ccccc1)C(=O)NCCCNc1ncc(C(F)(F)F)cc1Cl,-10.5%
16,CCN(CC)c1nc(C)nc2c1sc(=S)n2C,-1.82%
17,CCN(CC)CCCOc1ccc(C)cc1Br,-69%
18,COc1ccc(CC(=O)Nc2cc(C)on2)cc1,5.74%
19,O=C(Oc1ccc(N2C(=O)C3C4CCC(C4)C3C2=O)cc1)c1ccco1 (stereo not drawn),13.2%
20,CC(=O)n1cc([C@H]2C=C(C(N)=O)O[C@@H](OCc3ccc(CO)cc3)C2)c2ccccc21,-16.8%
21,Cc1ccc(/C=C/C(=O)Nc2cc(S(=O)(=O)N3CCOCC3)ccc2N2CCOCC2)cc1,-43.2%

row,SMILES,"hERG current change (%, negative = inhibition) at 10uM"
1,Nc1nc(CSCCO)nc(Nc2ccc(F)cc2)n1,16.1%
2,O=c1[nH]c2ccc(NS(=O)(=O)c3ccc(Cl)cc3)cc2[nH]1,15.8%
3,COc1ccc(NC(=S)N2CCCC(c3nc4ccc(C)cc4[nH]3)C2)cc1 (stereo not drawn),-10.5%
4,Cc1c[nH]c2cccc(OCC(CNC(C)(C)C)OC(=O)c3ccccc3)c12.Cl (stereo not drawn),1.02%
5,Cc1nc2c3cc(F)ccc3n(CCN3CCCCC3)c2s1.Cl,-69.9%
6,Cc1cccn2c(=O)c(C=O)c(N3CCN(c4ccc(F)cc4)CC3)nc12,-22.1%
7,CC(/C=C/C=C/c1ccccc1)=N/NC(=O)c1ccc2c(c1)OCCO2,7.79%
8,Cc1cc(C)c2nc(N3CCC(C(=O)N4CCN(C(=O)c5ccco5)CC4)CC3)sc2c1,-77.1%
9,O=C(Cn1cc(SCc2cccc(Cl)c2)c2ccccc21)N1CCOCC1,-33.1%
10,O=[N+]([O-])c1ccc(C(=Nc2cccc3ccccc23)N2CCOCC2)cc1,-63.5%
11,COc1ccc(NC(=O)Nc2cc(C)ccc2F)cc1,0.822%
12,O=C(Cn1c(=O)n(Cc2ccc3c(c2)OCO3)c(=O)c2ccccc21)N1CCCc2ccccc21,4.46%
13,CN(C)CCN(C(=O)c1ccc(N2C(=O)CCC2=O)cc1)c1nc2cc3c(cc2s1)OCO3.Cl,0.227%
14,O=C1O/C(=C/c2ccccc2)c2ccccc21,-3.12%
15,O=C1CCCN1CCCNC(=S)Nc1ccc(Br)cc1Cl,-2.97%
16,CCCOc1ccc(C2c3c(oc4cc(C)c(C)cc4c3=O)C(=O)N2CCCN(C)C)cc1OCC (stereo not drawn),7.65%
17,O=C(Nc1ccc(CN2CCCCC2)cc1)c1c(F)c(F)c(F)c(F)c1F,-56.5%
18,CCOP(=O)(O)c1ccccc1OCCCCCOc1ccccc1P(=O)(O)OCC,14.5%
19,C[C@]12CCC3C(CC[C@H]4CC(O)CC[C@]34C)C1CC/C2=N/NC(=O)c1ccncc1 (stereo partly drawn),-10.8%
20,Cn1cnnc1Sc1ccc(S(C)(=O)=O)cc1[N+](=O)[O-],13%
21,CSc1cccc(NC(=O)CN(C)S(=O)(=O)c2ccc(C)cc2)c1,-32.8%
